From PubChem BioAssay (Tox21)
Records with an inconclusive call do not appear. Active and inactive are the calls of the source. Unless noted, calls come from the whole dose curve.

Assays:
[1] = Nuclear factor erythroid 2-related factor 2/antioxidant responsive element (Nrf2/ARE) small molecule agonists: qHTS cell viability counter screen in human keratinocytes (AID 1919968; active = well fitted curve in the direction sought with a large enough effect in the repeat runs; an effect the other way counts as inactive or inconclusive; note: nearly all actives have a fitted effect of over 55% in size)
Summary of the method: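 After a 5 h attachment period, ARE-reporter keratinocytes were dosed with compounds in DMSO and then cultured 23 h at 37 C. Cell viability came from CellTiter-Fluor signal read after a further 1 h.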

[2] = Nuclear factor erythroid 2-related factor 2/antioxidant responsive element (Nrf2/ARE) small molecule agonists: luciferase reporter gene qHTS assay in human keratinocytes (AID 1919969); note: nearly all actives have a fitted effect of over 35% in size
[3] = target: Gonadotropin-releasing hormone receptor (Homo sapiens) (UniProt P30968); experiment: Human gonadotropin-releasing hormone receptor (GnRHR) small molecule agonists, calcium flux assay in GnRHR-HEK293 cells (AID 1920063); note: nearly all actives have a fitted effect of over 35% in size
Summary of the method: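 We seeded human GnRHR-expressing HEK293 cells for 18 hours, loaded them with calcium dye for an hour at 37 C, added test compounds, and recorded fluorescence intensity kinetically for three minutes.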

[4] = target: KiSS-1 receptor (Homo sapiens) (UniProt Q969F8); experiment: Human kisspeptin (KISS1R) small molecule agonists, calcium flux assay in KISS1R-HEK293 cells (AID 1920064; active = well fitted curve in the direction sought with a large enough effect in the repeat runs; an effect the other way counts as inactive or inconclusive)
Summary of the method: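 Kinetic calcium assay, 1 s sampling over 3 min at Ex/Em 480/540, in HEK293 cells engineered with human KISS1R; compounds delivered in DMSO after 1 h dye loading.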

[5] = G protein-coupled receptor (GPCR) small molecule agonists, calcium flux assay: HEK293 wild type cell line counter screen (AID 1920065)
Summary of the method: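 Calcium-sensitive dye, loaded 1 h at 37 C into cells cultured 18 h, reports compound-evoked calcium release as fluorescence (Ex/Em 480/540), measured over 3 min. Agonist mode; 15-point titrations, triplicate.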

[6] = p53 small molecule agonists, cell-based qHTS assay with human liver microsomes (AID 1963577);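 note: p53 response element beta-lactamase reporter cells with liver microsomes plus NADPH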
Summary of the method: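 With metabolic activation: human liver microsomes (0.5 mg/mL final) plus NADPH (0.5 mg/mL final) added alongside compounds to p53RE-bla cells; 16 h 37 C exposure; beta-lactamase read by LiveBLAzer fluorescence.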

[7] = p53 small molecule agonists, cell-based qHTS assay with rat liver microsomes (AID 1963578)
Summary of the method: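 Metabolic activation by rat liver microsomes and NADPH, each 0.5 mg/mL final, added right after compounds to p53RE-bla reporter cells (4,000/well, plated 5 h earlier). 16 h at 37 C, then LiveBLAzer substrate for 2 h at room temperature in the dark; fluorescence read-out.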

[8] = p53 small molecule agonists, cell-based qHTS assay with human liver microsomes: qHTS cell viability counter screen (AID 1963579); note: nearly all actives have a fitted effect of over 45% in size; note: potency is the fitted concentration of half-maximal effect
Summary of the method: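 Metabolic activation used human liver microsomes and NADPH, both 0.5 mg/mL final, over 16 hours at 37 C on p53RE-bla cells (4,000/well). Cytotoxicity measured by CellTiter-Glo luminescence, 30 min at room temperature.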

[9] = p53 small molecule agonists, cell-based qHTS assay with rat liver microsomes: qHTS cell viability counter screen (AID 1963580); note: nearly all actives have a fitted effect of over 45% in size; note: potency is the fitted concentration of half-maximal effect
Summary of the method: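 In HCT-116 cells carrying a p53 response element-bla reporter, compounds were metabolically activated in situ by rat liver microsomes with NADPH over 16 h. Cell ATP content then served as the cytotoxicity measure.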

[10] = p53 small molecule agonists, cell-based qHTS assay (AID 1963582; active = well fitted activation curve with a large enough effect in the signal ratio in the repeat runs, not every such curve was filed as active; the % refers to the signal ratio)
Summary of the method: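 In this cell-based concentration-response screen, a p53 response element drives beta-lactamase; cells received DMSO-borne compounds after 5 h culture and were incubated a further 16 h before FRET substrate development.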

[11] = target: 5-hydroxytryptamine receptor 2A (Homo sapiens) (UniProt P28223); experiment: 5-hydroxytryptamine receptor 2A (HTR2A) small molecule antagonists, cell-based qHTS assay (AID 1963586); note: nearly all actives have a fitted effect of over 45% in size
Summary of the method: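 Antagonist-mode intracellular calcium assay: DOI (4 nM) added after 5 min compound pre-incubation at room temperature to dye-loaded HTR2A-CHO cells. Fluorescence followed for 3 min, sampled every second.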

[12] = target: 5-hydroxytryptamine receptor 2A (Homo sapiens) (UniProt P28223); experiment: 5-hydroxytryptamine receptor 2A (HTR2A) small molecule agonists, cell-based qHTS assay (AID 1963587); note: nearly all actives have a fitted effect of over 30% in size
Summary of the method: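 HTR2A-CHO cells, plated 18 h at 37 C/5% CO2, dye-loaded 1 h at 37 C; compounds in DMSO added by pin tool (agonist mode). Intracellular calcium flux read as kinetic fluorescence on FDSS over 2 min at 1 s intervals.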

[13] = target: Muscarinic acetylcholine receptor M1 (Homo sapiens) (UniProt P11229); experiment: Cholinergic receptor muscarinic 1 (CHRM1) small molecule antagonists, cell-based qHTS assay (AID 1963588); note: nearly all actives have a fitted effect of over 40% in size
Summary of the method: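 CHRM1-CHO calcium-flux assay, antagonist mode. Cells were seeded 18 h, dye-loaded 1 h at 37 C and given compound for 5 min at RT, then acetylcholine was added at 50nM. FDSS fluorescence was read 3 min; 15 concentrations, three runs.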

[14] = target: Muscarinic acetylcholine receptor M1 (Homo sapiens) (UniProt P11229); experiment: Cholinergic receptor muscarinic 1 (CHRM1) small molecule agonists, cell-based qHTS assay (AID 1963589); note: nearly all actives have a fitted effect of over 35% in size
Summary of the method: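 Measures agonist-induced intracellular calcium rise. Stable human CHRM1 CHO line, 1 h dye load at 37 C, compounds from DMSO, kinetic fluorescence read.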

[15] = cAMP Responsive Elements (CRE) small molecule agonists, cell-based qHTS assay (AID 1963590)
Summary of the method: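 A CRE-responsive beta-lactamase reporter in HEK 293T cells was used. Treatment ran 3 h at 37 C; detection used LiveBLAzer B/G FRET substrate for 2 h at room temperature.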

[16] = cAMP Responsive Elements (CRE) small molecule antagonists, cell-based qHTS assay (AID 1963591; active = well fitted inhibition curve with a large enough effect in the signal ratio in the repeat runs, not every such curve was filed as active; the % refers to the signal ratio)
Summary of the method: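 HEK293T cells carrying a CRE-driven beta-lactamase reporter receive compound and NKH477 (0.25 uM final) for 3 h. Fluorescence from LiveBLAzer B/G FRET substrate is read after 2 h at room temperature.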

[17] = target: Beta-2 adrenergic receptor (Homo sapiens) (UniProt P07550); experiment: Adrenergic beta2 receptor (ADRB2) small molecule antagonists, cell-based qHTS assay (AID 1963592); note: series mostly up to about 92 µM; nearly all actives have a fitted effect of over 50% in size
Summary of the method: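 Cells (CHO, stable ADRB2 overexpression) incubated 18-20hr at 37C; compounds added from DMSO; agonist mix (1nM isoproterenol, 100uM IBMX, 25uM Ro-20-1724) added; 0.5hr RT; d2-cAMP and anti-cAMP-cryptate added; 1hr RT; 665/615 nm read.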

[18] = target: D(2) dopamine receptor (Homo sapiens) (UniProt P14416); experiment: Dopamine D2 receptor (DRD2) small molecule agonists, cell-based qHTS assay (AID 1963594); note: nearly all actives have a fitted effect of over 35% in size
Summary of the method: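 HEK293 cells stably expressing DRD2 were cultured 24 h at 37 C, then given Ro20-1724 (0.1 mM final) and compounds for 10 min at room temperature. NKH477 (200nM) was then added for 30 min. cAMP was read by HTRF.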

[19] = target: D(2) dopamine receptor (Homo sapiens) (UniProt P14416); experiment: Dopamine D2 receptor (DRD2) small molecule antagonists, cell-based qHTS assay (AID 1963595; active = well fitted inhibition curve with a large enough effect in the signal ratio in the repeat runs, with a control signal flat; the % refers to the signal ratio)
Summary of the method: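 HEK293 cells stably expressing DRD2 were preincubated with 0.1 mM Ro20-1724, then with compound for 10 min at room temperature. Cells were stimulated with 200 nM NKH477 plus 12 nM quinpirole for 30 min, and cAMP was read by HTRF.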

Measured: Potency

Sequence of KiSS-1 receptor (Homo sapiens) (Q969F8 whole entry, looked up): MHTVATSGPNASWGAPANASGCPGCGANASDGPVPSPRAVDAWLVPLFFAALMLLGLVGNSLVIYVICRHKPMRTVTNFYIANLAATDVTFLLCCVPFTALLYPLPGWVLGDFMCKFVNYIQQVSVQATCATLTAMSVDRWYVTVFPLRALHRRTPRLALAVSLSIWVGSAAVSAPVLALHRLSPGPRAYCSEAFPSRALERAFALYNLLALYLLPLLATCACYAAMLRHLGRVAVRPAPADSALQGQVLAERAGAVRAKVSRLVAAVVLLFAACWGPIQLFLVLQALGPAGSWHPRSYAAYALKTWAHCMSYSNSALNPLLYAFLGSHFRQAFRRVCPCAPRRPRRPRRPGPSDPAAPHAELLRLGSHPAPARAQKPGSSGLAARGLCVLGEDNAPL
Sequence of Gonadotropin-releasing hormone receptor (Homo sapiens) (P30968 whole entry, looked up): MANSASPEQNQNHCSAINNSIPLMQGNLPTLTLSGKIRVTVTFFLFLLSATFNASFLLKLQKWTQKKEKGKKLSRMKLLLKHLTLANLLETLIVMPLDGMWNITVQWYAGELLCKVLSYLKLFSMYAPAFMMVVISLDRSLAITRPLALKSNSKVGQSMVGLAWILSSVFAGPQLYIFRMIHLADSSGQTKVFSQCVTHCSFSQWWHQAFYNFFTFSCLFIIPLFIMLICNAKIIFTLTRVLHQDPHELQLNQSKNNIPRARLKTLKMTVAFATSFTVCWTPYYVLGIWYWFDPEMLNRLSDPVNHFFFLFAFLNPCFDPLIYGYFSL
Sequence of 5-hydroxytryptamine receptor 2A (Homo sapiens) (P28223 whole entry, looked up): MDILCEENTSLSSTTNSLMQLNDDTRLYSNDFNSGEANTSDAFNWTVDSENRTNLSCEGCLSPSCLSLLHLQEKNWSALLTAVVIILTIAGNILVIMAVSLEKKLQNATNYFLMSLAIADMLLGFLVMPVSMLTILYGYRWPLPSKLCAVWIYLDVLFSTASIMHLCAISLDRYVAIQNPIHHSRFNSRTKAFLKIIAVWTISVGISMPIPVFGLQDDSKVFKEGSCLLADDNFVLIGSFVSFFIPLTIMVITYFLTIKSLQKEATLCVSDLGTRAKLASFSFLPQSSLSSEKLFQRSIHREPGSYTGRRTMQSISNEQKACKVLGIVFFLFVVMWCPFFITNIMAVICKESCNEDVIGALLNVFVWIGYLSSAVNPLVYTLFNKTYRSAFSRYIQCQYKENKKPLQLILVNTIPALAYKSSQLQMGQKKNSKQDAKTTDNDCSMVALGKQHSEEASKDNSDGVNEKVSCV
Sequence of D(2) dopamine receptor (Homo sapiens) (P14416 whole entry, looked up): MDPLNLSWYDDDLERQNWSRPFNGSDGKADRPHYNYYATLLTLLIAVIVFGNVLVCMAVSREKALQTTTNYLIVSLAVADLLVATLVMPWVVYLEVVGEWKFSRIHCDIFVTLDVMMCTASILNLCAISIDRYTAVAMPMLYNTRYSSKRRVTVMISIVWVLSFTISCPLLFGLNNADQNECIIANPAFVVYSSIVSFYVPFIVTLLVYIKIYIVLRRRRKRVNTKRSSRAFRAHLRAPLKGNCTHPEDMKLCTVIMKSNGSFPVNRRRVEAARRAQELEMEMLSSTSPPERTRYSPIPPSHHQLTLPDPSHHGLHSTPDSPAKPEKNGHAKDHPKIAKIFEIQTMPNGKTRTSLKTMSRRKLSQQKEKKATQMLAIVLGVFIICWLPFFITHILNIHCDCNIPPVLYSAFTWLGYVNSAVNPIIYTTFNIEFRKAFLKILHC
Sequence of Muscarinic acetylcholine receptor M1 (Homo sapiens) (P11229 whole entry, looked up): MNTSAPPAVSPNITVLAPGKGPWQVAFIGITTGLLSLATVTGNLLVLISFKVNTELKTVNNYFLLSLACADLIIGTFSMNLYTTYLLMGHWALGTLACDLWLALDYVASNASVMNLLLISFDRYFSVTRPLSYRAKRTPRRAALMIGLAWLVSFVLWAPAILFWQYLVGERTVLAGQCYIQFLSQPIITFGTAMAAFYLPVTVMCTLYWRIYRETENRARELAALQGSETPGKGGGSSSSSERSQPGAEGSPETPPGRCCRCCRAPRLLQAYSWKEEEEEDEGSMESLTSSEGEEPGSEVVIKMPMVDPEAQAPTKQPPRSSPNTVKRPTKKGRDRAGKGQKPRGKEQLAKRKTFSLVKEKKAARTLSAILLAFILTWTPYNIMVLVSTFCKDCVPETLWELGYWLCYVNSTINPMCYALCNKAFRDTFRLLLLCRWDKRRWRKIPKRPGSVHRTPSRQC
Sequence of Beta-2 adrenergic receptor (Homo sapiens) (P07550 whole entry, looked up): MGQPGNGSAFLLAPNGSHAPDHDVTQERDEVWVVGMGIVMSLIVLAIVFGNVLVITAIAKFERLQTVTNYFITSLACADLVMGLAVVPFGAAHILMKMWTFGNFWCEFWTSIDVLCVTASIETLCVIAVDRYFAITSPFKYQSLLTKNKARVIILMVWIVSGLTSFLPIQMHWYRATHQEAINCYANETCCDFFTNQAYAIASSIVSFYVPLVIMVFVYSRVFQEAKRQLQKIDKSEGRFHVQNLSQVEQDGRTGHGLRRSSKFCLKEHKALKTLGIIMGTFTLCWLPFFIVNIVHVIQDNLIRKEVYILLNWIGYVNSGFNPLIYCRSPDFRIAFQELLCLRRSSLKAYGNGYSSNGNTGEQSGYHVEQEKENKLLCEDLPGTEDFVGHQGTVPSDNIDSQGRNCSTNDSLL

CCCCOCC
active: [9] 1.62 µM
inactive: all other assays above

COC(=O)/C=C\C(=O)O
inactive: all assays above

CC1(C)S[C@@H]2[C@H](NC(=O)C(C(=O)O)c3ccccc3)C(=O)N2[C@H]1C(=O)O (some centres undefined)
active: [8] 177 nM
not listed: [17]
inactive: all other assays above

CCn1c2ccccc2c2cc([N+](=O)[O-])ccc21
not listed: [15]
inactive: all other assays above

O=C1CCCCCCCCCCCCCC1
not listed: [17]
inactive: all other assays above

CC[N+](CC)(CC)Cc1ccccc1
inactive: all assays above

Cc1cnc(NS(=O)(=O)c2ccc(N)cc2)nc1
not listed: [18]
inactive: all other assays above
